Measurements as given in PubChem BioAssay (NCI).
This is part of a sample that, as a whole, favours compounds with a hit. Of some 83,000 tested, about 20% had one in any assay.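 A percent growth of 40 corresponds to 60% growth inhibition; 0 means no net growth; -100 means all cells died. Active threshold: below 10.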 Values without a mark were called inactive. Activity calls are given as the source filed them.

Assays:
Test in all cases: NCI-60 one-dose screen, 48 h (100 = growth as untreated, 0 = no growth, -100 = all killed)
Settings in all cases: 10 µM unless noted
[1] = system: SR leukemia
[2] = system: RPMI-8226 leukemia
[3] = system: OVCAR-8 ovarian
[4] = system: OVCAR-5 ovarian
[5] = system: OVCAR-4 ovarian
[6] = system: SK-OV-3 ovarian
[7] = system: IGROV1 ovarian
[8] = system: OVCAR-3 ovarian
[9] = system: HS 578T breast
[10] = system: NCI/ADR-RES ovarian

**Q.** How did the growth [1] turn out when `CN1C2CCC1/C(=C\c1ccc(F)cc1)C(=O)/C2=C/c1ccc(F)cc1` was run?
**A.** 21.6%

**Q.** And the growth [2]?
**A.** 11%

**Q.** What about the growth [3] of the same compound?
**A.** -19.8% (active)

**Q.** What about the growth [4] of the same compound?
**A.** 72.3%

**Q.** And the growth [5]?
**A.** 39.1%

**Q.** And the growth [6]?
**A.** 79.8%

**Q.** And the growth [7]?
**A.** 61.9%

**Q.** What about the growth [8] of the same compound?
**A.** 21%

**Q.** What about the growth [9] of the same compound?
**A.** 75%

**Q.** What about the growth [10] of the same compound?
**A.** 20.2%

**Q.** `COc1ccc(-c2cc(-c3ccc(OC)cc3)c3sc(=O)[nH]c3n2)cc1` was tested. Which growth [1] did it give?
**A.** 98.1%

**Q.** What about the growth [2] of the same compound?
**A.** 85.3%

**Q.** What about the growth [3] of the same compound?
**A.** 82.4%

**Q.** And the growth [4]?
**A.** 101%

**Q.** And the growth [5]?
**A.** 95.6%

**Q.** What about the growth [6] of the same compound?
**A.** 92.8%

**Q.** And the growth [7]?
**A.** 84.4%

**Q.** What about the growth [8] of the same compound?
**A.** 101%

**Q.** What about the growth [9] of the same compound?
**A.** 67.7%

**Q.** What about the growth [10] of the same compound?
**A.** 92.2%

**Q.** Which results are given for `C=CCCCCOc1cccc(/C=C2\N=C3SCCCN3C2=O)c1`?
**A.** growth [1]: 125%; growth [2]: 103%; growth [3]: 101%; growth [4]: 106%; growth [5]: 87.6%; growth [6]: 97.7%; growth [7]: 88.6%; growth [8]: 107%; growth [9]: 112%; growth [10]: 95.6%

**Q.** What does the source list for `CCCCCCCOc1cccc(/C=C2\N=C3SCCCN3C2=O)c1`?
**A.** growth [1]: 105%; growth [2]: 91.7%; growth [3]: 102%; growth [4]: 115%; growth [5]: 85.6%; growth [6]: 107%; growth [7]: 98.7%; growth [8]: 90.6%; growth [9]: 109%; growth [10]: 97%

**Q.** Which results are given for `COc1cc(C2C(C#N)=C(N)Oc3cc4c(cc32)OCO4)cc2c1OCO2` (stereo not given)?
**A.** growth [1]: 15.3%; growth [2]: 31.4%; growth [3]: 35.1%; growth [4]: 41.3%; growth [5]: 42.3%; growth [6]: -5.36% (active); growth [7]: 33.3%; growth [8]: -39.7% (active); growth [9]: 23%; growth [10]: 11.2%

**Q.** How did the growth [1] turn out when `COc1cc(C2CC(c3ccc(C)cc3)=NN2C=O)ccc1Oc1ccnc2cc(Cl)ccc12` (stereo not given) was run?
**A.** 96.6%

**Q.** What about the growth [2] of the same compound?
**A.** 87.8%

**Q.** What about the growth [3] of the same compound?
**A.** 60.3%

**Q.** What about the growth [4] of the same compound?
**A.** 98%

**Q.** What about the growth [5] of the same compound?
**A.** 95.8%

**Q.** And the growth [6]?
**A.** -15.4% (active)

**Q.** And the growth [7]?
**A.** 77.2%

**Q.** What about the growth [8] of the same compound?
**A.** 39.5%

**Q.** And the growth [9]?
**A.** 7.47% (active)

**Q.** What about the growth [10] of the same compound?
**A.** 65.8%

**Q.** For `CSC1=N/C(=C\c2cccc(OCc3ccc(Cl)cc3)c2)C(=O)N1`, which growth [1] is on record?
**A.** 80.9%

**Q.** And the growth [2]?
**A.** 67.7%

**Q.** What about the growth [3] of the same compound?
**A.** 86.1%

**Q.** And the growth [4]?
**A.** 106%

**Q.** And the growth [5]?
**A.** 56.9%

**Q.** What about the growth [6] of the same compound?
**A.** 98.5%

**Q.** What about the growth [7] of the same compound?
**A.** 86.7%

**Q.** What about the growth [8] of the same compound?
**A.** 84.2%

**Q.** What about the growth [9] of the same compound?
**A.** 104%

**Q.** And the growth [10]?
**A.** 79%

**Q.** `NC(CCC(=O)NC(CS)C(=O)NCC(=O)O)C(=O)O` (stereo not given) was tested. Which growth [1] did it give?
**A.** 97.3%

**Q.** What about the growth [2] of the same compound?
**A.** 74.2%

**Q.** What about the growth [3] of the same compound?
**A.** 98.7%

**Q.** And the growth [4]?
**A.** 97.6%

**Q.** And the growth [5]?
**A.** 108%

**Q.** And the growth [6]?
**A.** 116%

**Q.** And the growth [7]?
**A.** 98.1%

**Q.** And the growth [8]?
**A.** 110%

**Q.** And the growth [9]?
**A.** 107%

**Q.** What about the growth [10] of the same compound?
**A.** 107%

**Q.** Which growth [1] does the source give for `COc1cc(Nc2ncccc2/C=C/C(=O)c2cc(OC)c(OC)c(OC)c2)cc(OC)c1OC` here?
**A.** 9.53% (active)

**Q.** What about the growth [2] of the same compound?
**A.** 52.1%

**Q.** And the growth [3]?
**A.** 71.4%

**Q.** What about the growth [4] of the same compound?
**A.** 102%

**Q.** And the growth [5]?
**A.** 83.1%

**Q.** And the growth [6]?
**A.** 97.4%

**Q.** What about the growth [7] of the same compound?
**A.** 87.1%

**Q.** And the growth [8]?
**A.** 91.9%

**Q.** What about the growth [9] of the same compound?
**A.** 99.5%

**Q.** What about the growth [10] of the same compound?
**A.** 79.4%

**Q.** `CCC(=O)NC1=C(Cl)C(=O)C(NC(=O)CC)=C(Cl)C1=O` was tested. Which growth [1] did it give?
**A.** -55.1% (active)

**Q.** And the growth [2]?
**A.** -34.3% (active)

**Q.** And the growth [3]?
**A.** 99.3%

**Q.** And the growth [4]?
**A.** 107%

**Q.** And the growth [5]?
**A.** -98.5% (active)

**Q.** What about the growth [6] of the same compound?
**A.** 99.9%

**Q.** And the growth [7]?
**A.** 116%

**Q.** And the growth [8]?
**A.** -94.5% (active)

**Q.** What about the growth [9] of the same compound?
**A.** 135%

**Q.** And the growth [10]?
**A.** 101%

**Q.** How did the growth [1] turn out when `CS(=O)(=O)c1ccc(C(=O)N2N=C(c3ccccc3)CC2c2ccc3c(c2)OCO3)cc1` (stereo not given) was run?
**A.** 90.9%

**Q.** What about the growth [2] of the same compound?
**A.** 95.7%

**Q.** And the growth [3]?
**A.** 100%

**Q.** And the growth [4]?
**A.** 100%

**Q.** And the growth [5]?
**A.** 99.3%

**Q.** And the growth [6]?
**A.** 83.7%

**Q.** What about the growth [7] of the same compound?
**A.** 96.2%

**Q.** What about the growth [8] of the same compound?
**A.** 106%

**Q.** And the growth [9]?
**A.** 95.7%

**Q.** And the growth [10]?
**A.** 103%
